These results are taken from PubChem BioAssay AID588346 (National Center for Advancing Translational Sciences (NCATS), 2011).

SMILES strings stand for the structures. Inconclusive results are not listed. A call without a number means that no potency is given here. Calls of active or inactive are those of the source. The call rests on the fitted dose curve; in most records, active means well fitted curve in the direction sought with a large enough effect; inconclusive means small, poorly fitted or top-dose-only effect, or another doubt; inactive means no such curve, though single readings can be large or run the other way.

A short description of this test: qHTS Assay for Inhibitors of Histone Lysine Methyltransferase G9a: Hit Confirmation in b-rIgG Counterscreen. The following applies: AlphaScreen b-rIgG bead counterscreen, signal interference; series mostly up to 55.7 µM. From the text:
Methylated lysines, on the N-terminal tails of histone proteins serve as epigenetic markers to recruit factors that can then modify local chromatin structure to lead to functional consequences. G9a and other members of the SUV39 family of the SET domain-containing superfamily of histone lysine methyltransferases (HMT) have been identified to specifically methylate Lys9 of histone H3 (H3K9). G9a catalyzes the mono- and di-methylation of H3K9 in mammalian euchromatic regions, where the resulting H3K9me2 is indicative of transcriptional repression. […] The inhibition of G9a will result in transcriptional activation and work synergistically with DNA methyltransferase and histone deacetylase inhibitors, to kill cancer cells. This qHTS assay for identification of G9a inhibitors is a chemiluminescence based AlphaScreen (PerkinElmer). Methylation of biotinylated-histone peptide is measured through specific antibody-based detection, in conjunction with streptavidin-coated donor and anti-IgG antibody-coated acceptor beads. The method is particularly well suited for detection of inhibitors acting by the desired histone peptide competitive mechanism and is applicable to testing other HMTs. Although AlphaScreen has significant advantages with its utility in a variety of epigenetic target assays, the primary screening data provided in this deposition should be used with caution due to the prevalence of screening artifacts. Because an AlphaScreen counterscreen is highly recommended to be run against any putative actives to eliminate non specific artifacts, this assay was used as a counterscreen. Quinn et al. A chemiluminescence-based method for identification of histone lysine methyltransferase inhibitors. Mol Biosyst 6(5): 782-8. 2010. PMID: 20567762 [2] Baell,Holloway. New substructure filters for removal of pan assay interference compounds (PAINS) from screening libraries and for their exclusion in bioassays. J Med Chem. 53(7):2719-40. 2010. PMID: 20131845 NIH Chemical Genomics Center [NCGC] NIH Molecular Libraries Probe Production Network [MLPCN] MLPCN Grant: MH084681-02 Assay Submitter (PI): Structural Genomic Consortium - Toronto, Peter Brown
Biotinylated rabbit-IgG (b-rIgG) (Santa Cruz Biotechnology, Inc., Santa Cruz, CA) was added to 1,536-well plates in a 3 uL dispense. Compounds were added in a 23 nL pin-transfer step, and plates were incubated at room temperature for 15 min. Streptavidin-coated donor and anti-rIgG acceptor AlphaScreen beads were added (1 uL) for final concentrations of 20 ug/mL each bead and 1 nM b-rIgG, and plates read on the Envision after a 15 min incubation at room temperature in the dark.
For the compound `O=C(NN1C(=O)c2ccccc2NC1c1ccc([N+](=O)[O-])o1)c1ccc([N+](=O)[O-])cc1` (stereo not given), the Potency entry was “inactive”.
The result for `COc1ccc(NC(=O)CSc2nc3c(oc4ccccc43)c(=O)n2Cc2ccco2)cc1Cl` reads “inactive”; that for `CC(C)C(=O)NC(c1ccc(N(C)C)cc1)c1ccc2cccnc2c1O` (stereo not given), “inactive”.
As for `Cc1ccc(/C=[N+](\[O-])c2ccc(N(C)C)cc2)c2nsnc12`, the Potency result was “inactive”.
In the case of `COc1cc2nc(N3CCN(C(=O)C4COc5ccccc5O4)CC3)nc(N)c2cc1OC` (stereo not given), the Potency result is “inactive”.
Consider `C[n+]1cc2c3c(ccc2c2ccc4cc5c(cc4c21)OCO5)OCO3`, for which the Potency entry is “inactive”.
Next, `COc1nc(Nc2nc3ccccc3c(=O)[nH]2)nc2ccc(C)cc12`: “inactive”; `COc1ccc(C(=O)/C=C/Sc2nc3ccccc3o2)cc1`: “inactive”; `C/C=C/c1ccc(OCC(=O)OCC(=O)NC2CC2)c(OC)c1`: “inactive”.
Next, `COc1ccc2c(C)nc(Nc3nc(-c4ccccc4)cc(=O)[nH]3)nc2c1`: “inactive”; `CN(c1ccccc1)S(=O)(=O)c1nnc(NC(=O)c2ccccc2)s1`: “inactive”; `COCCNC(=S)N/N=C(\C)c1ccccc1O`: “inactive”.
`CCCC(=O)N1CCN(c2ccc(NC(=O)c3ccc([N+](=O)[O-])o3)cc2Cl)CC1`: the Potency result is “inactive”.
Take `CNC(=O)Oc1ccc2c(c1)[C@]1(C)CCN(C)[C@@H]1N2C`: the Potency result is “inactive”.
On to `Oc1ccc(Br)cc1C=Nc1ccc2c3c(cccc13)CC2`, for which the Potency entry was “inactive”.
Consider `CC1=NN(c2nc3ccccc3[nH]2)C(=O)C1Cc1ccccc1` (stereo not given), for which the Potency entry is “inactive”.
Regarding `O=C(N/N=C/c1ccccn1)c1cc(-c2ccc(Cl)cc2)nc2ccccc12`, the Potency entry was “inactive”.
On to `O=C(CSc1cccc[n+]1[O-])c1ccccc1Br`, for which the Potency result was “inactive”.
The result for `COc1cccc(N2CCN(S(=O)(=O)c3ccc(-n4cnnn4)cc3)CC2)c1` reads “inactive”; that for `COc1ccccc1N1CCN(CCN2C(=O)CC3(CCCC3)CC2=O)CC1`, “inactive”.
As for `CC(C)N(CCC(=O)c1ccc2ccccc2c1)Cc1ccccc1`, the Potency result was “inactive”.
The result for `CCC(=O)N1CCN(c2ccc(NC(=O)c3ccc([N+](=O)[O-])o3)cc2Cl)CC1` reads “inactive”.
`CNc1nc(N2CCCN(C)CC2)nc2cc(OC)c(OC)cc12`: the Potency entry was “inactive”.
Next, `COc1cc2c(cc1C(F)(F)F)N(C(=O)Nc1cc(F)cc(-c3cccnc3)c1)CC2`: “inactive”.
On to `Nc1nc2ccc(Cl)cc2c2nc(-c3ccco3)nn12`, for which the Potency result is “inactive”.
For `Cc1ccc(C(C)C)c(OCc2ccc(C(=O)N/N=C/c3cccc(O)c3O)cc2)c1`, the Potency entry is “inactive”.
As for `COc1ccc(NC(=O)c2ccc(-c3ccc(-c4noc(C)n4)cc3C)cc2)cc1N1CCN(C)CC1`, the Potency was 28.2 µM (active).
On to `O=C1C=C(Nc2ccc(Cl)cc2)C(=O)N1c1ccc(Cl)cc1`, for which the Potency entry was “inactive”.
For `CCCCOC(=O)Cn1c2ccc(OC)cc2c2nc3ccccc3nc21`, the Potency entry was “inactive”.
The result for `NC(=S)N/N=C/c1ncc(C(F)(F)F)cc1Cl` reads “inactive”.
The result for `Oc1c(N=Nc2ccccn2)ccc2ccccc12` reads 11.2 µM (active); that for `CSc1nsc(/C=C/Nc2cccc(Cl)c2)c1C#N`, “inactive”; that for `NC(=O)c1cc[n+](CC2=C(C(=O)O)N3C(=O)[C@@H](NC(=O)[C@@H](c4ccccc4)S(=O)(=O)[O-])[C@H]3SC2)cc1`, “inactive”.
Next, `O=C1CN(c2nc(-c3ccccc3)c3cc(Cl)ccc3n2)c2ccccc2N1`: “inactive”; `COc1ccc2c(C)cc(SCC(=O)N(C)C3CCS(=O)(=O)C3)nc2c1` (stereo not given): “inactive”.
Regarding `CCc1nnc(NC(=O)c2cccc(C(=O)Nc3nnc(CC)s3)n2)s1`, the Potency result is “inactive”.
Next, `O=C(CSc1cccc2cccnc12)N1CCCC1`: “inactive”.
The result for `N=c1n(CC(=O)c2ccc([N+](=O)[O-])cc2)c2ccccc2n1Cc1ccccc1Cl` reads “inactive”; that for `CCOn1c(=O)c[n+]([O-])c2ccccc21`, “inactive”.
Next, `CCN1CCc2nc(N)oc2CC1`: “inactive”.
